Rows were chosen to be rich in hits. Some 2.8% of all compounds tested hit in one or more screens of this group.
MRP1 act – activates MRP-1; H69AR cells + doxorubicin, viability rescue, CellTiter-Glo; viability increase, % at 10 µM; 0.61% of 140,000 active;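 active means viability gain under doxorubicin at or above a set limit, the compound median plus 3 SD, cut at about 4.7% in these data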;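 further: MRP-1 overexpressing cells given doxorubicin 25 µM after compound pretreatment; 18-22 h compound pretreatment then 72 h with doxorubicin before readout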
ERb SRC1 inh – blocks coactivator binding to human estrogen receptor beta; TR-FRET ER-beta LBD / SRC1-Cy5 peptide binding; receptor agonist-loaded with 1 µM estradiol; 1.3% of 86,000 active; inhibition, % at 25.6 µM;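 active means compounds whose percent inhibition of the receptor-coactivator binding signal exceeds about 50% in the single-dose screen, limit read from the data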
ERa coact inh – ER-alpha (human) coactivator binding inhibition. P03372. TR-FRET ER-alpha LBD / SRC-1 peptide, estradiol-bound. inhibition, % at 25.6 µM. 1.7% of 86,000 active; in the data active means inhibition above about 50%
MRP reversal – MRP-mediated drug resistance reversal | H69AR cells + 2 uM doxorubicin, CellTiter-Glo, 72 h | differential viability (reversal), % at 10 µM | 0.04% of 85,000 active | AID 602;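 active means viability drop by adding the cancer drug above about 55%, with treated viability meeting a 40% cutoff, limit read from the data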;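 further: larger differential means the compound sensitizes cells more to doxorubicin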
Smad3 FoxH1 inh – inhibitors of human Smad3 transcription factor binding; P84022; TR-FRET Smad3/Dy647-FoxH1 peptide binding, europium anti-His; inhibition, % at 25 µM; 0.29% of 88,000 active; AID 630;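 active means compounds that reduce the energy-transfer binding signal between the protein and its labelled peptide by more than half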
Target sequence (P84022 whole entry, looked up): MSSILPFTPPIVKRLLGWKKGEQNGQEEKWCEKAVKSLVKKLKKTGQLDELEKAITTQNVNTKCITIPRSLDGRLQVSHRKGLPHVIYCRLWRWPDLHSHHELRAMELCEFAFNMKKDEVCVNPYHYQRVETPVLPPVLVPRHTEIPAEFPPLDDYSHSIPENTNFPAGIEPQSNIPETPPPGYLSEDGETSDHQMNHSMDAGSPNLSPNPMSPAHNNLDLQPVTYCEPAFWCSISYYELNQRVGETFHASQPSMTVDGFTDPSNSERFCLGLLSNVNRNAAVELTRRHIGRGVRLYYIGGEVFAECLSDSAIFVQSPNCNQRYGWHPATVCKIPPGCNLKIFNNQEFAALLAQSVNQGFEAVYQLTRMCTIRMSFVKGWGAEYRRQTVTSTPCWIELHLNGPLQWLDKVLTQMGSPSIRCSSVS
ERa coact pot – ER-alpha (human) coactivator binding potentiation. TR-FRET ERalpha-LBD/SRC-Cy5 coactivator binding, 2 h; 100 = basal binding, no effect. coactivator binding (% of control), % at 25.6 µM. AID 639. 1.3% of 86,000 active. P03372; in the data active means activity above about 200%;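 further: binding measured in presence of low estradiol as agonist stimulus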
Large screens that a line does not name were inactive; [ ] = another dose, or the depositor's remark.

COCCOC(=O)c1[nH]c2c(c1C)C(=O)CC(c1ccc(F)cc1)C2 (stereo not given)	none
COCCOC(=O)c1[nH]c2c(c1C)C(=O)CC(c1ccco1)C2 (stereo not given)	ERa coact inh 51
CCOc1cc2[nH]c(=S)n(CCN3CCC(C)CC3)c(=O)c2cc1OCC	none
N/C(=N\c1nc2ccccc2o1)NC(=O)c1ccccc1NC(=O)c1ccccc1	ERb SRC1 inh 82
Cc1cccc(OCC(=O)NC(=S)Nc2ccc(S(=O)(=O)NC3CCCCC3)cc2)c1	none (no result: ERb SRC1 inh, ERa coact inh, MRP reversal, Smad3 FoxH1 inh, ERa coact pot)
CCOC(=O)C1=C(c2ccccc2)O/C(=C(/C#N)C(F)(F)F)S1	none
Cc1ccc(-[n+]2cc(=O)o[nH]2)cc1	none (no result: MRP1 act, ERb SRC1 inh, ERa coact inh, MRP reversal, ERa coact pot)
O=C(NC(=S)Nc1ccc(C(=O)N2CCOCC2)cc1)c1ccc([N+](=O)[O-])cc1	none (no result: ERb SRC1 inh, ERa coact inh, MRP reversal, Smad3 FoxH1 inh, ERa coact pot)
Cc1ccc(OCCN2CCN(CC(O)Cn3c4ccccc4c4ccccc43)CC2)cc1 (stereo not given)	none (no result: ERb SRC1 inh, ERa coact inh, MRP reversal, Smad3 FoxH1 inh, ERa coact pot)
O=c1oc2c(O)c(O)cc3c(=O)oc4c(O)c(O)cc1c4c23	ERb SRC1 inh 97.9[fluorescence artefact?], ERa coact inh 93.9[fluorescence artefact?], Smad3 FoxH1 inh 97.6
CCOC(=O)C1=c2/c(=C/c3ccccc3OC)c(N)c(C#N)n2C(=O)C(c2ccccc2OC)S1 (stereo not given)	ERb SRC1 inh 51.5, ERa coact inh 62.9
O=C(COc1ncnc2ccc(Br)cc12)Nc1ccc(N2CCOCC2)cc1	none
CC1(C)CC(=O)C=C(NC2CCCCCCC2)C1	ERa coact inh 95[fluorescence artefact?]
CCOC(=O)c1c(C)[nH]c(C)c1C(=O)COC(=O)CCOc1ccccc1OC	ERb SRC1 inh 58.4
Cc1sc2ncn(CC(=O)NCCc3ccccc3)c(=O)c2c1C	none
O=C(Nc1ccc2c(c1)OCO2)c1nn(-c2ccccc2)c(=O)c2ccccc12	none
CCCN1C(=O)/C(=N\OCC(=O)NC23CC4CC(CC(C4)C2)C3)c2ccccc21	MRP1 act 5.7 (no result: ERb SRC1 inh, ERa coact inh, MRP reversal, Smad3 FoxH1 inh, ERa coact pot)
CCC(=C(c1ccc(OC)cc1)c1ccc(OC)cc1)c1cn(CC(O)CN2CCN(C)CC2)c2ccccc12 (stereo not given)	ERa coact inh 70.3[fluorescence artefact?]
COc1ccccc1OCC(=O)c1[nH]c(C)c(C(C)=O)c1C	ERb SRC1 inh 73.8[fluorescence artefact?], ERa coact inh 68.9[fluorescence artefact?]
Cn1c(C(=O)NCCCN2CCCC2=O)cc2c(=O)n3ccccc3nc21	none (no result: MRP1 act)
Nc1cc2c(nc3c4ccccc4c(N)cc3[n+]2-c2cccc3ccccc23)c2ccccc12 (tested in a mixture with another compound)	none (no result: MRP1 act, ERb SRC1 inh, ERa coact inh, MRP reversal, ERa coact pot)
CCOC(=O)N1CCC(n2c(=S)[nH]c3cc(OCC)c(OCC)cc3c2=O)CC1	ERb SRC1 inh 51.9[fluorescence artefact?]
Cc1nc2cc(-c3ccsc3-n3c(C)ccc3C)[nH]n2c(=O)c1Cl	MRP1 act 6.0, ERb SRC1 inh 64.3, ERa coact inh 59.2
NC(=S)n1[nH]c(-c2ccc([N+](=O)[O-])cc2)c(N=Nc2ccc(O)cc2)c1=O	ERa coact inh 91.8
CSCCOC(=O)c1[nH]c2c(c1C)C(=O)CC(c1ccco1)C2 (stereo not given)	ERb SRC1 inh 50, ERa coact inh 56
N/C(=N\c1nc2ccccc2o1)NC(=O)c1ccccc1F	none
O=C(O)c1cc2nc(-c3ccc(F)cc3)cc(C(F)(F)F)n2n1	none
COc1ccc(-n2nc(C(=O)Nc3ccc(OC)c(OC)c3)c3c4ccccc4n(C)c3c2=O)cc1	ERa coact inh 56.9
Cc1cc2cc(CNC(=O)c3ccc(S(=O)(=O)N4CCCCC4)cc3)ccc2n1C	ERa coact pot 404.3[fluorescence artefact?]
CCCCCC(=O)N/N=C/c1cc(Br)c(O)c(OC)c1	none (no result: ERb SRC1 inh, ERa coact inh, MRP reversal, Smad3 FoxH1 inh, ERa coact pot)
O=C(Nc1nc(=O)n(C(=O)C2CC2)s1)c1ccccc1	MRP1 act 6.8 (no result: ERb SRC1 inh, ERa coact inh, MRP reversal, Smad3 FoxH1 inh, ERa coact pot)
Cc1ccsc1C=Nc1ccc(O)cc1	ERb SRC1 inh 75.7[fluorescence artefact?]
Cc1noc(C)c1C(=O)Nc1ccc(F)c(F)c1	none
CN(C)c1ccc(NC(=O)N2CCOCC2)cc1	ERb SRC1 inh 64[fluorescence artefact?]
CCOC(=O)c1[nH]c(C)c(C(=O)Nc2cc(OC)ccc2OC)c1C	none
CC(=O)c1c(C)[nH]c(C(=O)COC(=O)c2ccc3c(=O)n4c(nc3c2)CCC4)c1C	none (no result: ERb SRC1 inh, ERa coact inh, MRP reversal, Smad3 FoxH1 inh, ERa coact pot)
Cc1cccc(Nc2nnc(SCC(=O)N(C)C3CCS(=O)(=O)C3)s2)c1C (stereo not given)	none (no result: ERb SRC1 inh, ERa coact inh, MRP reversal, Smad3 FoxH1 inh, ERa coact pot)
O=C(NCc1ccco1)C1(S(=O)(=O)c2ccc(Cl)cc2)CC1	ERb SRC1 inh 58.6
Clc1nc(-c2ccccc2)cc(-c2ccccc2)n1	none (no result: ERb SRC1 inh, ERa coact inh, MRP reversal, Smad3 FoxH1 inh, ERa coact pot)

Assay outcomes as filed in PubChem BioAssay.
